# The full list was thinned out, with hits kept by preference.
# Tg IFNy HTS: T. gondii growth inhibition with IFN-gamma, primary screen, cell-based; Toxoplasma gondii growth in IFN-gamma-treated host cells; active compounds read low; AID 1259416, 2018; 69,000 compounds, 3.8% hits; activity change, negative = inhibition, % (concentration not given with the values); in the data active = activity change below about -70%, passing the limit was not always enough;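 note: host cells are HeLa cells infected with Toxoplasma gondii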
# * hit, by the source's call; ! = not confirmed by another sample.
SMILES,Tg IFNy HTS
CCN(CC)CCOC1CCC2(C)C(=CCC3C4CCC(=O)C4(C)CCC32)C1 (stereo not drawn),-51
NS(=O)(=O)c1ccc(CCNC(=O)c2cc3cccnc3n(Cc3ccc(F)cc3)c2=O)cc1,-88*
CCCC1C(c2ccccc2)NC(c2ccccc2)CC1(O)c1ccc(F)cc1 (stereo not drawn),-97*
CCCCCNC(=O)c1cc2cccnc2n(Cc2ccc(F)cc2)c1=O,-40
c1ccc(CN2CCOC3(CCN(Cc4nccs4)CC3)C2)nc1,3
CC1Oc2ccc(S(=O)(=O)N3CC4CC(C3)c3cccc(=O)n3C4)cc2NC1=O (stereo not drawn),35
CN(C)CCN1CC[C@H]2[C@@H]1CCN2C(=O)Cc1ccsc1,0
O=C(NCc1cccnc1)c1cc2cccnc2n(Cc2ccccc2)c1=O,38
C=CCOC1C2CCC1N(Cc1csc(C)n1)C2 (stereo not drawn),79
CN(C)C(=O)C1OC2(CCNCC2)c2ccccc21 (stereo not drawn),98
CC(C)CN1CC2CN(C(=O)Cc3ccc(Cl)cc3)CC21 (stereo not drawn),-3
C(=C\c1ccccc1)/CN1CCC2(CCNCC2)C1,-41
c1cncc(OC[C@@H]2CCC[C@]23CN(Cc2ccco2)CCO3)c1,-10
Cc1ccc(NC(=O)c2cc3cccnc3n(Cc3ccccc3F)c2=O)cc1C,74
CC(C)N1C[C@H]2COC[C@@H](CC(=O)NCCc3ccccn3)[C@H]2C1,0
O=C(Nc1ccc(F)c(Cl)c1)c1cc2cccnc2n(Cc2ccccc2F)c1=O,2
CNC(=O)[C@@H]1COC[C@@H]2CN(CC(C)C)C[C@@H]21,101
C[C@]12CCC3C(CC[C@]4(O)C[C@@H](O)CC[C@]34C=O)[C@@]1(O)CCC2C1=CC(=O)OC1 (stereo partly drawn),-84*!
CCN1C(=O)C2(CCN(Cc3ccco3)CC2)c2ccccc21,-8
OC1(c2ccc(F)cc2)CCCC2CNCC21 (stereo not drawn),-1
CN1CCN2C[C@@H](NC(=O)c3onc4ccccc34)C[C@H]2C1,-16
CC(C)c1nccc(C(=O)N2CCN3CCNC(=O)C3C2)n1 (stereo not drawn),8
COc1ccc(C(=O)c2c(C)n(CCN3CCOCC3)c3cc(I)ccc23)cc1,7
CNC(=O)c1ccc(CN2CC=C(c3cnn(C)c3)CC2)o1,-1
O=C(NC(=O)c1c(F)cccc1F)Nc1cc(Cl)c(OC(F)(F)C(F)C(F)(F)F)cc1Cl (stereo not drawn),-76*
SMILES,Tg IFNy HTS
CCCn1c(C)c(C(=O)c2cccc3ccccc23)c2ccccc21,33
C#C[C@]1(O)C=C[C@H]2[C@@H]3CCC4=CC(=O)CC[C@@H]4[C@H]3CC[C@@]21CC,-81*
COc1ccc(C[C@H]2NC[C@H](O)[C@H]2OC(C)=O)cc1,-75*
CC(C)[C@@]1(NC(=O)[C@@H]2C[C@@H]3c4cccc5[nH]cc(c45)C[C@H]3N(C)C2)O[C@@]2(O)[C@@H]3CCCN3C(=O)[C@H](Cc3ccccc3)N2C1=O,-66
Cc1cc(C)c2c(CC(=O)N(C)CCN(C)C)coc2c1,-3
CC(N)Cn1ccc2cc(F)c(Cl)cc21 (stereo not drawn),7
COc1ccccc1NC(=O)c1c(O)c2cccnc2n(Cc2ccccc2)c1=O,47
CCN1CCNC(=O)C12CCN(c1cc(OC)ncn1)CC2,64
CC(=O)OC1CN2CCC1CC2 (stereo not drawn),12
CCOc1ccc(/C=C/C(=O)C2C(=O)NC34CCCCC3C2c2ccccc2O4)cc1OC (stereo not drawn),-80*
Cc1ccc(N2CCO[C@@H]3CNCC[C@H]3C2)nn1,4
Cc1cccc(CN2C[C@H]3OCCN(C)[C@H]3C2)n1,2
CC(C)CCCC1(C)C=Cc2c(O)c3c(c(CCC(C)C)c2O1)OC12C(CC4CC1C(C)(C)OC2(CCC(C)C(=O)O)C4O)C3=O (stereo not drawn),4
O=C(Nc1ccccc1)c1cc2cccnc2n(Cc2ccc(F)cc2)c1=O,78
Cc1ccc(NC(=O)c2c(O)c3cccnc3n(Cc3ccccc3)c2=O)cc1F,30
CCc1cnc(N2CCN3C[C@H](OCC4CC4)C[C@@H]3C2)nc1,-15
Cc1cc(C)c(NC(=O)c2cc3cccnc3n(Cc3ccccc3F)c2=O)c(C)c1,-83*
CN1C(=O)CN=C(c2ccccc2)c2cc(Cl)ccc21,-2
COCc1cncc2c1CCN(C1CCOC1)C2 (stereo not drawn),-109*
O=C(CCCN1CCC2(CC1)C(=O)N(Cc1cccc(F)c1)CN2c1ccccc1)c1ccc(F)cc1,-83*!
Cc1oc(-c2ccccc2)nc1CN1C(=O)CN=C(c2ccc(F)cc2)c2c1sc(C)c2C,-40
Cc1cnc(N2CCN(CC3CC3)c3ncccc3C2)nc1,-49
